# Among all 1,200 compounds or so, about 400 (33%) were called active. The list is a sample of the results. Potency and affinity values are given separately. A number with no mark means an inactive call. How the calls were made is not given here.
# Experiment: mammalian cell cytotoxicity, dose response, cytotoxicity control (AID 434958);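 further: cells exposed to compound for 72 hours before readout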
# Details: cytotoxicity counter-screen; series mostly up to 40 µM; viability: at the top concentration
row,SMILES,viability
1,CCOc1nnnc2c1sc1nc(N3CCOCC3)c3c(c12)CCCC3,86.5%
2,Fc1ccc(C2Nc3cccc4cccc(c34)N2)cc1,87%
3,CCC(CC)C(=O)Nc1ccc(Sc2ccc([N+](=O)[O-])cc2)cc1,85.5%
4,Cc1nc(S/C(=C\c2ccc(OCc3ccccc3Cl)cc2)C(=O)O)n[nH]1,86.2%
5,CCn1nnnc1SCC(=O)c1ccc(C)cc1C,105%
6,CSc1ccccc1C(=O)Nc1ccc2c(c1)OCCO2,86.6%
7,O=C(NN=C1CCCC1)c1cccs1,97.9%
8,CC(C)OCc1c(C(=O)Nc2nccs2)oc2ccccc12,84.7%
9,COc1ccc(/C=N/Nc2nc(-c3ccc(C)cc3)c(NC(C)=O)s2)cc1OC,85.2%
10,COc1ccc(-c2cc(C(F)F)nc(-n3nc(C)cc3C)n2)cc1,109%
11,Cc1onc(-c2c(Cl)cccc2Cl)c1/C(N)=N/OC(=O)C1CC1,104%
12,CCOc1ccc2cc(S(=O)(=O)N3CCCCC3)ccc2c1,90.6%
13,COc1cccc(-n2c([S-])c(C(=O)Nc3ccc(S(=O)(=O)N4CCOCC4)cc3)[n+]3cc(C(N)=O)ccc23)c1,93.7%
14,S=C(Nc1ccc(Cl)cc1)c1nc2ccccc2s1,98.3%
15,COc1ccc(NC(=O)CSc2nncn2C)c([N+](=O)[O-])c1,97%
16,O=C(/C=C/c1ccccc1)NC1CC2CCC1C2 (centres undefined),103%
17,O=C(CSc1n[nH]c(=O)n1C1CC1)c1ccc2c(c1)OCCO2,94.2%
18,CC1(c2ccc([N+](=O)[O-])cc2)NC(=O)N(CC(=O)c2ccc3c(c2)OCO3)C1=O (centres undefined),96.8%
19,O=S(=O)(Nc1ccccc1)c1ccc2c(c1)CCO2,93.8%
20,Cc1ccc(-c2nc3[nH]c(=O)cc(NC(=O)C(C)C)n3n2)cc1,112%
21,COCCNC(=S)N/N=C(\C)c1cccc(OC)c1,94.5%
22,CCOCC(=O)Nc1ccc(F)c(F)c1,98.5%

row,SMILES,viability
1,O=C(CC12CC3CC(CC(C3)C1)C2)NCc1ccc(F)cc1,94%
2,O=c1c2c(nc3n1CCCCC3)sc1c(O)c(Br)ccc12,89.9%
3,COc1ccc(-c2csc(/C=C/c3ccc4c(c3)OCO4)n2)cc1OC,103%
4,COc1cc(NC(=O)c2ccc(Cl)cc2)c(OC)cc1NC(=O)CN1CCOCC1,94.5%
5,CN(C)S(=O)(=O)c1ccc(NC(=O)c2cc3ccccc3o2)cc1,94.6%
6,Cc1ccccc1NC(=O)c1ccc(CN(c2ccccc2)S(=O)(=O)c2ccccc2)cc1,86.9%
7,CNC(=O)Nc1cccc(-c2cc(-c3c(Cl)cccc3Cl)no2)c1,84.4%
8,O=c1oc(-c2ccccc2)nc2sc3c(c12)CCC3,96.8%
9,C=CCn1cc(C(=O)NCCCOC)c(=O)c2cc(S(=O)(=O)N(CC)CC)ccc21,90.7%
10,CC(OC(=O)c1ccc([N+](=O)[O-])o1)C(=O)NC1CCCCC1C (centres undefined),90.8%
11,C#CCOc1c(Cl)cc(/C=N/NC(N)=S)cc1OCC,96.7%
12,BrC(=C\c1ccccc1)/C=N/N1CCN(c2ccccn2)CC1,104%
13,Cc1ccc(C(=O)N2CCC3(CC2)Oc2ccc(F)cc2C(=O)C32CC(c3cccnc3)=NO2)s1 (centres undefined),98.1%
14,COc1ccc(C(=O)Nc2ccc3nc(N4CCCCC4)cc(C)c3c2)c(OC)c1,94.4%
15,O=C(Nc1c2c(nc3ccccc13)CCCC2)c1ccccc1F,108%
16,COc1ccc(-c2sc3cc(OC)c(OC)cc3c2C#CCCO)cc1,89.1%
17,CCN(CC(=O)Nc1ccccc1OC)C(=O)c1cc(S(=O)(=O)N2CCCCCC2)ccc1OC,95.8%
18,C/C(=N\NC(=S)NCc1ccccc1)c1cccc(Br)c1,95.1%
19,O=C(COc1cccc2cccnc12)N/N=C/c1ccc(O)cc1,95.2%
20,O=C(Cc1cccc2ccccc12)N/N=C/c1ccc(O)c([N+](=O)[O-])c1,99.7%
21,CN(C)c1ccc(S(=O)(=O)NCC(=O)OCC(=O)Nc2cccc(Cl)c2)cc1[N+](=O)[O-],96.4%
22,O=C(NCc1nc2ncc(Br)cc2[nH]1)c1ccccc1,94.1%
